This note sets out measurements from PubChem BioAssay AID1456 (Vanderbilt High Throughput Screening Facility, 2008).

Structures are written as SMILES. Hit rate of the full screen: of about 190,000 compounds, about 4,100 (2.2%) were called active.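 How the source made its calls: active means thallium flux slope and its plate-corrected score both differing from the plate sample mean at a set confidence after two filtering rounds, in either direction; inactive means the rest.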 The full list was thinned out, with actives kept by preference.

The target of this experiment is Solute carrier family 12 member 5 (Homo sapiens) (UniProt Q9H2X9). Description: KCC2 cotransporter modulators, thallium flux, primary screen, cell-based, HEK293 KCC2, FluoZin-2 fluorescence, MLSMR (AID 1456).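 Further: slope of fluorescence scaled to starting intensity during 10 to 20 s after thallium.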 The settings on record: KCC2 cells, thallium flux FluoZin-2 fluorescence; at 10 µM.
Sequence of Solute carrier family 12 member 5 (Homo sapiens) (Q9H2X9 whole entry, looked up): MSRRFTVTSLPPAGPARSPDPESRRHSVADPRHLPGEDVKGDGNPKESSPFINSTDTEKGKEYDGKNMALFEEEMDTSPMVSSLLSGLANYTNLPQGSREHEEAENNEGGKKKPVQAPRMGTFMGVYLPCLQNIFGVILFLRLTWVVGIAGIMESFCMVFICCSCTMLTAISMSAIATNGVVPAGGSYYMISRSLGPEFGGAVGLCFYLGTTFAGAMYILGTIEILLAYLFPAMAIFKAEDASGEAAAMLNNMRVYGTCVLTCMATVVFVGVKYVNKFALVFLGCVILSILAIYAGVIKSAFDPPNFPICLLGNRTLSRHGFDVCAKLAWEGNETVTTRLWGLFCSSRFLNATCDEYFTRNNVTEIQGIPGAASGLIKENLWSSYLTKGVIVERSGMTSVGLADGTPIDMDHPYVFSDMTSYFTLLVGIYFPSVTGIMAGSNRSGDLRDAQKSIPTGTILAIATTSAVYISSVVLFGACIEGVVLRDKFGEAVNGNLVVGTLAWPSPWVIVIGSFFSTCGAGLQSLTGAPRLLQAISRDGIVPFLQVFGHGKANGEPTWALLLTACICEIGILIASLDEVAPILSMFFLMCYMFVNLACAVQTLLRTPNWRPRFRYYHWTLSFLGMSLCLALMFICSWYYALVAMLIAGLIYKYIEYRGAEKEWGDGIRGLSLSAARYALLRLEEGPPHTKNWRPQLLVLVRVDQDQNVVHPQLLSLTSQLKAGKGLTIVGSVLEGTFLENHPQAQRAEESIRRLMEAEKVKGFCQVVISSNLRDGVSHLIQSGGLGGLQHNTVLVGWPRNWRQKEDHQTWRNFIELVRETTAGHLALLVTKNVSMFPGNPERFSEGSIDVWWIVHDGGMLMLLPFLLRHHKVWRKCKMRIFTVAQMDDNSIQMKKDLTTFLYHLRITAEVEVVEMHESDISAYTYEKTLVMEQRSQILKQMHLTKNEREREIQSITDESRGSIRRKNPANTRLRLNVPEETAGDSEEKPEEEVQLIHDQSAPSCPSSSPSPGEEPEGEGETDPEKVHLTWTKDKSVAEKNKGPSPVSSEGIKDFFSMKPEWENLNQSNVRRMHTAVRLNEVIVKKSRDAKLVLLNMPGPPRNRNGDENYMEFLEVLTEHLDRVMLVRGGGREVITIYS
In the case of `CCCCN(C)Cc1c(C)[nH]c2ccc(Cl)cc2c1=O`, the B-score of Tl+ flux slope (higher = more flux/activation; lower = inhibition) is -0.235 (inactive).

On to `COC(=O)c1cc(S(=O)(=O)N2CCC(C(N)=O)CC2)oc1C`, for which the B-score of Tl+ flux slope (higher = more flux/activation; lower = inhibition) was 0.506 (inactive).

Regarding `COc1cccc2sc(Nc3nc(C)c(C(C)=O)s3)nc12`, the B-score of Tl+ flux slope (higher = more flux/activation; lower = inhibition) was 16.2 (active).

With `CC1CCCC(C)N1CCCNC(=O)c1cc2c(=O)n(C)c3ccccc3c2n1C` (centres undefined), the B-score of Tl+ flux slope (higher = more flux/activation; lower = inhibition) is -1.27 (inactive).

For the compound `NS(=O)(=O)c1ccc(NC(=S)NC(=O)c2cccnc2)cc1`, the B-score of Tl+ flux slope (higher = more flux/activation; lower = inhibition) was 1.98 (active).

Regarding `CCc1ccc(CCC(=O)Nc2ccc(S(N)(=O)=O)cc2)o1`, the B-score of Tl+ flux slope (higher = more flux/activation; lower = inhibition) was 1.49 (inactive).

For the compound `COc1ccc(OCC(O)CNCCNc2nccc(C(F)(F)F)n2)cc1` (centres undefined), the B-score of Tl+ flux slope (higher = more flux/activation; lower = inhibition) is 0.542 (inactive).

With `COc1ccc(C(=O)Nc2cccc(S(C)(=O)=O)c2)cc1`, the B-score of Tl+ flux slope (higher = more flux/activation; lower = inhibition) is -0.0335 (inactive).

Take `CCNC(=S)N1CCN(CCN=CC2=C(O)CC(C)(C)CC2=O)CC1`: the B-score of Tl+ flux slope (higher = more flux/activation; lower = inhibition) was -0.763 (inactive).

Take `S=c1[nH]nc2c3c4c(sc3ncn12)CCCC4`: the B-score of Tl+ flux slope (higher = more flux/activation; lower = inhibition) was 6.7 (active).

Consider `CC(C)Oc1ccc(Cc2n[nH]c(=S)n2Cc2ccccc2)cc1Cl`, for which the B-score of Tl+ flux slope (higher = more flux/activation; lower = inhibition) is 0.809 (inactive).

With `CC(C)=NN1C(=O)c2ccccc2NC1(C)C`, the B-score of Tl+ flux slope (higher = more flux/activation; lower = inhibition) was 0.347 (inactive).

Regarding `Cc1ccc(C(=O)NNc2ncnc3ccccc23)cc1`, the B-score of Tl+ flux slope (higher = more flux/activation; lower = inhibition) is 0.377 (inactive).

On to `Cc1c(NC(=O)CSc2cccc3cccnc23)c(=O)n(-c2ccccc2)n1C`, for which the B-score of Tl+ flux slope (higher = more flux/activation; lower = inhibition) is 4.92 (active).

In the case of `COc1cc(C(=O)Nc2nccs2)cc(OC)c1OC`, the B-score of Tl+ flux slope (higher = more flux/activation; lower = inhibition) was 0.128 (inactive).

With `COc1ccc(CCNC(=O)C(=O)NCC2CCNCC2)cc1OC`, the B-score of Tl+ flux slope (higher = more flux/activation; lower = inhibition) is 0.52 (inactive).

As for `Cc1ccc(S(=O)(=O)N2CCN(C(=O)COC(=O)c3c(C)noc3C)CC2)c(C)c1`, the B-score of Tl+ flux slope (higher = more flux/activation; lower = inhibition) was 0.177 (inactive).

On to `Cc1c(NC(=O)CSc2nnnn2-c2ccc(C(=O)O)cc2)c(=O)n(-c2ccccc2)n1C`, for which the B-score of Tl+ flux slope (higher = more flux/activation; lower = inhibition) is 1.95 (inactive).

Regarding `COCCNc1nc(-c2ccccc2)nc2c1oc1ccccc12`, the B-score of Tl+ flux slope (higher = more flux/activation; lower = inhibition) is 0.0873 (inactive).

Take `NNC(=O)c1cccc(COCC(F)(F)C(F)F)c1`: the B-score of Tl+ flux slope (higher = more flux/activation; lower = inhibition) is -0.618 (inactive).

With `Nc1nnnn1CC(=O)N/N=C/c1ccc(-c2cccc(Cl)c2)o1`, the B-score of Tl+ flux slope (higher = more flux/activation; lower = inhibition) was -0.38 (inactive).

Take `Oc1ccc2ccccc2c1C=Nc1ccccc1`: the B-score of Tl+ flux slope (higher = more flux/activation; lower = inhibition) was -0.244 (inactive).

For the compound `CCCCOc1ccc(CON(C(C)=O)C(C)=O)cc1Cl`, the B-score of Tl+ flux slope (higher = more flux/activation; lower = inhibition) is 0.181 (inactive).

`COCCCNC(=O)c1ccc2c(c1)ncn2-c1ccccc1OC`: the B-score of Tl+ flux slope (higher = more flux/activation; lower = inhibition) is -0.0358 (inactive).

Take `O=C(NNc1ccccc1Cl)C(O)(c1cccc(C(F)(F)F)c1)c1cccc(C(F)(F)F)c1`: the B-score of Tl+ flux slope (higher = more flux/activation; lower = inhibition) was 14.9 (active).

For the compound `O=C1/C(=C/c2cccs2)SC(=S)N1C1CCS(=O)(=O)C1` (centres undefined), the B-score of Tl+ flux slope (higher = more flux/activation; lower = inhibition) was -0.225 (inactive).

As for `COC(=O)c1ccccc1N=Nc1c(C)[nH][nH]c1=O`, the B-score of Tl+ flux slope (higher = more flux/activation; lower = inhibition) was 0.855 (inactive).

With `CN(C(=O)CCn1c(=S)oc2ccccc21)C1CCCCC1`, the B-score of Tl+ flux slope (higher = more flux/activation; lower = inhibition) is 0.00441 (inactive).

As to `Cc1cc(=O)[nH]c(SCC(=O)Nc2ccc(Br)cc2)n1`, the B-score of Tl+ flux slope (higher = more flux/activation; lower = inhibition) is 1.17 (inactive).

With `O=C(/C=C/c1c(Cl)cccc1Cl)NCc1ccccc1`, the B-score of Tl+ flux slope (higher = more flux/activation; lower = inhibition) is 0.452 (inactive).

With `Cc1ccc(-n2c(O)c(C=Nc3ccc(S(=O)(=O)Nc4ncccn4)cc3)c3ccccc3c2=O)cc1C`, the B-score of Tl+ flux slope (higher = more flux/activation; lower = inhibition) was -0.0402 (inactive).

Regarding `O=C(Nc1ccncc1)c1ccccc1[N+](=O)[O-]`, the B-score of Tl+ flux slope (higher = more flux/activation; lower = inhibition) is 1.37 (inactive).

As for `COc1cc2c(cc1OC)C(/C=C/c1ccco1)=NCC2`, the B-score of Tl+ flux slope (higher = more flux/activation; lower = inhibition) was -1.64 (inactive).

Regarding `CCO[C@H]1OC(C(=O)NCc2ccccc2)=C[C@@H](c2coc3ccccc3c2=O)[C@@H]1CCCO`, the B-score of Tl+ flux slope (higher = more flux/activation; lower = inhibition) was -2.75 (active).

Turning to `c1ccc(-c2nnc(SCc3nc4ccccc4[nH]3)o2)cc1`, the B-score of Tl+ flux slope (higher = more flux/activation; lower = inhibition) is -1.33 (inactive).

As to `COc1cc2nc(Cl)nc(NCCO)c2cc1OC`, the B-score of Tl+ flux slope (higher = more flux/activation; lower = inhibition) is 0.407 (inactive).

As for `Clc1cccc(CN2COc3c(cc(Cl)c4cccnc34)C2)c1`, the B-score of Tl+ flux slope (higher = more flux/activation; lower = inhibition) was 4.19 (active).

For `CC(=O)Nc1cccc(C(=O)Nc2nc(C)cs2)c1`, the B-score of Tl+ flux slope (higher = more flux/activation; lower = inhibition) is -0.0712 (inactive).

In the case of `O=C(Nn1c(SCc2ccc([N+](=O)[O-])cc2)nc2ccccc2c1=O)c1ccc(F)cc1`, the B-score of Tl+ flux slope (higher = more flux/activation; lower = inhibition) was 0.0971 (inactive).

Consider `Cn1c(CNc2nc(-c3ccccc3)cs2)nnc1SCC(=O)c1ccccc1`, for which the B-score of Tl+ flux slope (higher = more flux/activation; lower = inhibition) was -4.57 (active).

For `Cc1cc(NC(=O)OC(C)C)ccc1-c1ccc(NC(=O)OC(C)C)cc1C`, the B-score of Tl+ flux slope (higher = more flux/activation; lower = inhibition) is -0.761 (inactive).

`C/C(CC(=O)NC(C)c1ccccc1)=N\NC(N)=S` (centres undefined): the B-score of Tl+ flux slope (higher = more flux/activation; lower = inhibition) is -0.13 (inactive).

`CSC1=NCCN1C(=O)Cc1cccc2ccccc12`: the B-score of Tl+ flux slope (higher = more flux/activation; lower = inhibition) is 0.183 (inactive).

As to `O=C(Nc1nnc(-c2ccccc2)o1)c1cc(-c2cccs2)nc2ccccc12`, the B-score of Tl+ flux slope (higher = more flux/activation; lower = inhibition) was 99.4 (active).

Turning to `Cc1cccc(-n2c(SCC(N)=O)nc3c(c2=O)C2(CCCCC2)Cc2ccccc2-3)c1`, the B-score of Tl+ flux slope (higher = more flux/activation; lower = inhibition) is 4.92 (active).

For the compound `CN(Cc1cccc2ncccc12)C(=O)CC1C(=O)NCCN1Cc1ccc(F)cc1` (centres undefined), the B-score of Tl+ flux slope (higher = more flux/activation; lower = inhibition) is -0.00882 (inactive).

As for `Cc1cc(N)n(-c2ccc(S(=O)(=O)N3CCCC3)cc2[N+](=O)[O-])n1`, the B-score of Tl+ flux slope (higher = more flux/activation; lower = inhibition) was -0.0325 (inactive).

In the case of `CC(C)(C)Cc1nnc(NC(=O)c2cc(-c3ccccc3)nc3ccccc23)s1`, the B-score of Tl+ flux slope (higher = more flux/activation; lower = inhibition) was 0.0714 (inactive).

Turning to `CC1=CC(C)(C)NC(=S)N1NC(=O)c1ccccc1Cl`, the B-score of Tl+ flux slope (higher = more flux/activation; lower = inhibition) is 1.28 (inactive).
